Experimental data published in PubChem BioAssay (NCATS).
Results filed as inconclusive are left out. The source made the active and inactive calls. Calls follow the shape of the dose curve; as a rule, active = well fitted curve in the direction sought with a large enough effect; inconclusive = small, poorly fitted or top-dose-only effect, or another doubt; inactive = no such curve, though single readings can be large; an effect the other way counts as inactive or inconclusive.

Tests used:
[1] = Confirmation and Secondary Assay for Modulators of Hemoglobin Beta Chain Splicing at IVS2 654 locus (AID 910); details: HeLa EGFP-654 splicing reporter, GFP fluorescence, 48 h; series mostly up to 38.3 µM;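 also: HeLa cells stably carrying EGFP split by mutant beta-globin IVS2-654 intron; per-well total GFP intensity by laser scanning cytometry after 2-day treatment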
In short: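 Readout: per-well total peak green fluorescence (488 nm ex, 500–520 nm em) from objects 5–250 µm, reflecting correct splicing of an EGFP-654 reporter. Compounds were applied for 2 days at 37 °C to overnight-plated HeLa EGFP-654 cells; controls were DMSO and 500 nM IVS2-654 PNA.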

3D7 = experiment: qHTS profiling for inhibitors of Plasmodium falciparum proliferation (AID 504749); also: nearly all actives have a fitted effect of over 60% in size; details: P. falciparum in erythrocytes, SYBR Green DNA, 72 h; series mostly up to 28.7 µM
In short: (§1)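 Infected RBCs, 0.3% parasitemia/2.5% Hct final; cpd 72 h, 37 C, 5% CO2; lysis buffer with saponin/triton/SYBR Green I, o/n RT dark; FI 485/535; norm. to artemisinin (0.29 uM) and DMSO.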

CP215 = experiment: as above; details: P. falciparum in erythrocytes, SYBR Green DNA, 72 h; series mostly up to 28.7 µM
In short: as §1

CP217 = experiment: as above; details: P. falciparum in erythrocytes, SYBR Green DNA, 72 h; series mostly up to 28.7 µM
In short: as §1

CP250 = experiment: as above; details: P. falciparum in erythrocytes, SYBR Green DNA, 72 h; series mostly up to 28.7 µM
In short: as §1

CP256 = experiment: as above; details: P. falciparum in erythrocytes, SYBR Green DNA, 72 h; series mostly up to 28.7 µM
In short: as §1

CP260 = experiment: as above; details: P. falciparum in erythrocytes, SYBR Green DNA, 72 h; series mostly up to 28.7 µM
In short: as §1

CP286 = experiment: as above; details: P. falciparum in erythrocytes, SYBR Green DNA, 72 h; series mostly up to 28.7 µM
In short: as §1

CP291 = experiment: as above; details: P. falciparum in erythrocytes, SYBR Green DNA, 72 h; series mostly up to 28.7 µM
In short: as §1

CP315 = experiment: as above; details: P. falciparum in erythrocytes, SYBR Green DNA, 72 h; series mostly up to 28.7 µM
In short: as §1

CP335 = experiment: as above; details: P. falciparum in erythrocytes, SYBR Green DNA, 72 h; series mostly up to 28.7 µM
In short: as §1

DIV14 = experiment: as above; details: P. falciparum in erythrocytes, SYBR Green DNA, 72 h; series mostly up to 28.7 µM
In short: as §1

DIV17 = experiment: as above; details: P. falciparum in erythrocytes, SYBR Green DNA, 72 h; series mostly up to 28.7 µM
In short: as §1

Dd2 = experiment: as above; details: P. falciparum in erythrocytes, SYBR Green DNA, 72 h; series mostly up to 28.7 µM
In short: as §1

FAB9 = experiment: as above; details: P. falciparum in erythrocytes, SYBR Green DNA, 72 h; series mostly up to 28.7 µM
In short: as §1

JCK = experiment: as above; details: P. falciparum in erythrocytes, SYBR Green DNA, 72 h; series mostly up to 28.7 µM
In short: as §1

N140 = experiment: as above; details: P. falciparum in erythrocytes, SYBR Green DNA, 72 h; series mostly up to 28.7 µM
In short: as §1

PC15 = experiment: as above; details: P. falciparum in erythrocytes, SYBR Green DNA, 72 h; series mostly up to 28.7 µM
In short: as §1

SC27B = experiment: as above; details: P. falciparum in erythrocytes, SYBR Green DNA, 72 h; series mostly up to 28.7 µM
In short: as §1

TAB165 = experiment: as above; details: P. falciparum in erythrocytes, SYBR Green DNA, 72 h; series mostly up to 28.7 µM
In short: as §1

Measured: Potency

CN(C)C(=O)c1ccc(-c2nc(Nc3ccc(F)cc3)c3ccccc3n2)cc1
inactive: [1]

C[C@]12CC[C@H]3c4ccc(O)cc4CC[C@@H]3[C@H]1CC[C@@H]2OP(=O)(O)O
not listed: [1]
inactive: all other assays above

N[C@@H](Cc1ccccc1)C(=O)O
inactive: all assays above

CN(C)[C@H]1C(=O)C(C(=O)NCN2CCCC2)=C(O)[C@]2(O)C(=O)C3=C(O)c4c(O)cccc4[C@](C)(O)[C@H]3C[C@H]12
not listed: [1]
inactive: all other assays above
